Results: PubChem BioAssay AID1159580 (chemical genetic matrix, 2015)
Hit rate of the full screen: of about 5,500 compounds, about 2,000 (36%) were called active. Inconclusive results (about 18%) are left out. No stated cut-off is given here; in the data, active means normalized growth mostly below about 0.91 (no sharp cut-off); inconclusive means no clear call, values can overlap the other calls; inactive means mostly above about 0.92. This is one part of the list.

Assay: chemical genetic growth profiling, strain panel (AID 1159580);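 further: tested at 20 µM; growth read once vehicle control cultures reached saturation at 30 °C; 1 = growth at the plate median or of vehicle wells; lower values mean less growth of the strain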
Conditions: S. cerevisiae deletion strains, growth OD
[1] = locus YAL021C, strain ccr4, hits give low values
[2] = locus YAL026C, strain drs2, hits give low values
[3] = locus YAL030W, strain snc1, hits give low values
[4] = locus YBL061C, strain skt5, hits give low values
[5] = locus YBR009C, strain hhf1, hits give low values
[6] = locus YBR023C, strain chs3, hits give low values
[7] = locus YBR171W, strain sec66, hits give low values
[8] = locus YBR231C, strain swc5, hits give low values
[9] = locus YBR279W, strain paf1, hits give low values
[10] = locus YCL011C, strain gbp2, hits give low values
[11] = locus YCL016C, strain dcc1, hits give low values
[12] = locus YCL069W, strain vba3, hits give low values
[13] = locus YCR088W, strain abp1, hits give low values
[14] = locus YDL005C, strain med2, hits give low values
[15] = locus YDL040C, strain nat1, hits give low values
[16] = locus YDR001C, strain nth1, hits give low values
[17] = locus YDR069C, strain doa4, hits give low values
[18] = locus YDR137W, strain rgp1, hits give low values
[19] = locus YDR159W, strain sac3, hits give low values
[20] = locus YDR297W, strain sur2, hits give low values
[21] = locus YDR334W, strain swr1, hits give low values
[22] = locus YDR335W, strain msn5, hits give low values
[23] = locus YDR392W, strain spt3, hits give low values
[24] = locus YEL003W, strain gim4, hits give low values
[25] = locus YEL037C, strain rad23, hits give low values
[26] = locus YEL061C, strain CIN8 (second series), hits give low values
[27] = locus YER015W, strain faa2, hits give low values
[28] = locus YER016W, strain bim1, hits give low values
[29] = locus YER111C, strain swi4, hits give low values
[30] = locus YER155C, strain BEM2 (second series), hits give low values
[31] = locus YFR010W, strain ubp6, hits give low values
[32] = locus YGL167C, strain pmr1, hits give low values
[33] = locus YGL173C, strain kem1, hits give low values
[34] = locus YGL227W, strain vid30, hits give low values
[35] = locus YGL240W, strain doc1, hits give low values
[36] = locus YGL253W, strain hxk2, hits give low values
[37] = locus YHR013C, strain ard1, hits give low values
[38] = locus YHR027C, strain rpn1, hits give low values
[39] = locus YHR030C, strain SLT2, hits give low values
[40] = locus YHR079C, strain IRE1, hits give low values
[41] = locus YHR142W, strain chs7, hits give low values
[42] = locus YJL092W, strain hpr5, hits give low values
[43] = locus YJL095W, strain BCK1 (second series), hits give low values
[44] = locus YJL095W, strain BCK1, hits give low values
[45] = locus YJL115W, strain asf1, hits give low values
[46] = locus YJL129C, strain trk1, hits give low values
[47] = locus YJL154C, strain vps35, hits give low values
[48] = locus YJL164C, strain tpk1, hits give low values
[49] = locus YJL166W, strain qcr8, hits give low values
[50] = locus YJR066W, strain TOR1, hits give low values
[51] = locus YKL160W, strain elf1, hits give low values
[52] = locus YKR026C, strain gcn3, hits give low values
[53] = locus YKR091W, strain srl3, hits give low values
[54] = locus YLL001W, strain dnm1, hits give low values
[55] = locus YLL026W, hits give low values
[56] = locus YLL041C, strain sdh2, hits give low values
[57] = locus YLR027C, strain aat2, hits give low values
[58] = locus YLR113W, strain HOG1, hits give low values
[59] = locus YLR221C, strain rsa3, hits give low values
[60] = locus YLR258W, strain gsy2, hits give low values
[61] = locus YLR262C, strain YPT6 (second series), hits give low values
[62] = locus YLR320W, strain mms22, hits give low values
[63] = locus YLR342W, strain FKS1, hits give low values
[64] = locus YLR357W, strain rsc2, hits give low values
[65] = locus YLR370C, strain arc18, hits give low values
[66] = locus YLR384C, strain iki3, hits give low values
[67] = locus YML120C, strain ndi1, hits give low values
[68] = locus YMR058W, strain fet3, hits give low values
[69] = locus YMR125W, strain sto1, hits give low values
[70] = locus YMR129W, hits give low values
[71] = locus YMR205C, strain PFK2, hits give low values
[72] = locus YMR231W, strain pep5, hits give low values
[73] = locus YNL071W, strain lat1, hits give low values
[74] = locus YNL183C, strain NPR1, hits give low values
[75] = locus YNL209W, strain ssb2, hits give low values
[76] = locus YNL248C, strain rpa49, hits give low values
[77] = locus YNL322C, strain KRE1 (second series), hits give low values
[78] = locus YNR049C, strain mso1, hits give low values
[79] = locus YOR001W, strain rrp6, hits give low values
[80] = locus YOR070C, strain gyp1, hits give low values
[81] = locus YOR080W, strain dia2, hits give low values
[82] = locus YOR083W, strain WHI5, hits give low values
[83] = locus YOR106W, strain vam3, hits give low values
[84] = locus YOR231W, strain MKK1, hits give low values
[85] = locus YOR265W, strain rbl2, hits give low values
[86] = locus YOR270C, strain vph1, hits give low values
[87] = locus YOR290C, strain snf2, hits give low values
[88] = locus YPL051W, strain arl3, hits give low values
[89] = locus YPL078C, strain atp4, hits give low values
[90] = locus YPL106C, strain sse1, hits give low values
[91] = locus YPL240C, strain hsp82, hits give low values
[92] = locus YPL256C, strain CLN2, hits give low values

Measured: normalized growth

Nc1ncn[nH]1
inactive: [1] 0.986 | [2] 1.02 | [3] 1.02 | [4] 1.02 | [5] 1.04 | [6] 1.02 | [7] 1.02 | [8] 1.02 | [9] 1.02 | [10] 1.02 | [11] 1.02 | locus YCL061C, strain MRC1, hits give low values 1.02 | [12] 1.02 | [13] 1.02 | [14] 1.02 | [15] 1.02 | [16] 1.02 | [17] 1.03 | [18] 1 | [19] 1.05 | locus YDR195W, strain ref2 1.01 | [20] 1.01 | [21] 1.02 | [22] 1.02 | [23] 0.966 | [24] 1.02 | [25] 1.02 | [26] 1.01 | [27] 1.02 | [28] 1.03 | [29] 1.02 | [30] 1.04 | [31] 1.02 | [32] 1.02 | [33] 1.02 | [34] 1.02 | [35] 1.05 | [36] 1.01 | [37] 1.01 | [38] 1.02 | [39] 0.995 | [40] 1 | [41] 0.97 | [42] 1.02 | [43] 1.02 | [44] 0.967 | [45] 1.02 | [46] 1 | [47] 1.02 | [48] 1 | [49] 1.01 | locus YJL187C, strain SWE1, hits give low values 1.02 | [50] 0.923 | [51] 0.974 | [52] 1.01 | [53] 1.02 | [54] 1.03 | [55] 1.01 | [56] 1.02 | [57] 1.01 | [58] 0.985 | [59] 0.995 | [60] 1.03 | [61] 1 | [62] 1.03 | [63] 1.01 | [64] 1.06 | [65] 1.01 | [66] 1 | [67] 0.997 | [68] 1.02 | [69] 1.05 | [70] 1.01 | [71] 1.05 | [72] 1.02 | [73] 1.01 | [74] 0.933 | [75] 1.01 | [76] 0.985 | [77] 1 | [78] 1.02 | [79] 1 | [80] 1.03 | [81] 1.02 | [82] 0.979 | [83] 0.987 | [84] 0.988 | [85] 1.01 | [86] 1.02 | [87] 0.982 | [88] 0.988 | [89] 0.982 | [90] 1.05 | [91] 1.02 | [92] 0.96

O=C(O)[C@@H]1CCN1
inactive: locus YAL040C, strain CLN3, hits give low values 1.01 | locus YDR363W, strain ESC2, hits give low values 0.998 | locus YER002W, strain NOP16, hits give low values 0.998 | locus YGR078C, strain PAC10, hits give low values 1.01 | locus YGR229C, strain SMI1, hits give low values 0.984 | locus YMR263W, strain SAP30, hits give low values 0.998 | locus YMR307W, strain GAS1, hits give low values 0.992 | locus YNL153C, strain GIM3, hits give low values 0.996 | locus YNL175C, strain NOP13, hits give low values 1.01 | locus YNL197C, strain WHI3, hits give low values 1.02 | locus YNL224C, strain SQS1, hits give low values 0.963 | locus YOR083W, strain WHI5 (second series), hits give low values 1 | locus YPL055C, strain LGE1, hits give low values 0.996 | locus YPL241C, strain CIN2, hits give low values 1.01

CCOC(=O)n1ccn(C)c1=S
inactive: [1] 0.987 | [2] 0.996 | [3] 0.994 | [4] 1.01 | [5] 0.946 | [6] 1.01 | [7] 0.98 | [8] 0.984 | [9] 1 | [10] 0.997 | [11] 1.03 | [12] 0.984 | [13] 0.99 | [14] 0.99 | [15] 0.985 | [16] 0.982 | [17] 0.994 | [18] 0.96 | [19] 0.881 | locus YDR195W, strain ref2 0.976 | [20] 1 | [21] 0.961 | [22] 1.01 | [23] 0.939 | [24] 0.972 | [25] 0.974 | [26] 0.966 | [27] 0.982 | [28] 1.06 | [29] 0.994 | [30] 0.961 | [31] 0.955 | [32] 0.97 | [33] 0.975 | [34] 0.985 | [35] 0.995 | [36] 0.998 | [37] 1.02 | [38] 0.997 | [39] 1.02 | [40] 1.01 | [41] 1.01 | [42] 0.987 | [43] 0.99 | [44] 1.01 | [45] 0.963 | [46] 0.974 | [47] 0.977 | [48] 0.979 | [49] 0.986 | [50] 0.988 | [51] 1.04 | [52] 0.97 | [53] 0.99 | [54] 0.951 | [55] 0.986 | [56] 0.988 | [57] 0.999 | [58] 0.999 | [59] 0.967 | [60] 1 | [61] 0.929 | [62] 0.931 | [63] 1.01 | [64] 0.99 | [65] 0.998 | [66] 0.981 | [67] 0.974 | [68] 0.991 | [69] 0.971 | [70] 0.979 | [71] 0.983 | [72] 0.988 | [73] 0.98 | [74] 0.971 | [75] 0.985 | [76] 1.04 | [77] 1.01 | [78] 0.999 | [79] 0.949 | [80] 1.01 | [81] 0.998 | [82] 1.01 | [83] 1.02 | [84] 1.02 | [85] 0.988 | [86] 1.02 | [87] 1.05 | [88] 1.06 | [89] 1.05 | [90] 1.04 | [91] 0.994 | [92] 0.98
